LDHA block: blocks human lactate dehydrogenase A; P00338; purified LDHA, NADH/diaphorase-resazurin fluorescence; active compounds read low; activity change, % (values are at about 110 or 230 µM); actives 0.15% (n = 480,000); AID 1347041; in the data active means activity change below about -30%; inconclusive means mostly about -25% to -30%;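 further: plate controls were DMSO wells for no effect and wells without enzyme for full effect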
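Resorufin fluorescence (ex540/em590), read at 0 and 20 min after diaphorase/resazurin addition, reports the NADH left after a 5 min room-temperature reaction of 2 nM human LDH5 with 0.06 mM NADH and 0.2 mM pyruvate.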
Gal4-VP16 FLuc: counter-screen for ROR gamma inhibitors: Gal4-VP16 reporter; Drosophila S2 Gal4-VP16 UAS-luciferase, luminescence, 20 h; Potency, µM (doses to about 53.6 µM), without a hit: at the highest dose activity, negative = inhibition, hits mostly inhibitors; actives 3.5% (n = 310,000); AID 2546;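 further: Gal4-VP16 expression switched on by copper sulfate through the metallothionein promoter; potency means the concentration at half of the fitted maximal effect; nearly all actives have a fitted effect of over 50% in size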
IL-1B inflam inh: inflammasome signaling inhibition, IL-1 beta readout; activity change, % at 57.5 µM; THP-1 LPS/ATP IL-1B secretion, AlphaLISA, 16 h; active compounds read low; actives 4.7% (n = 360,000); in the data active means activity change below about -50%; inconclusive means mostly about -30% to -49%
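THP-1 cells pretreated 1 hr with compounds (up to 57.5 uM final), then stimulated with LPS (250 ng/mL final) plus ATP (1.25 mM final); secreted IL-1B measured by AlphaLISA after 16 hr, decreased signal indicating inhibition.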
RORgamma inh: inhibitors of mouse ROR gamma transcriptional activity. Drosophila S2 Gal4-RORgamma UAS-luciferase reporter, 20 h. Potency, µM (top dose mostly 53.6 µM), inactives show at the top dose activity change, negative = inhibition, actives largely listed as inhibitors. actives 5.4% (n = 310,000); further: potency means the concentration at half of the fitted maximal effect; nearly all actives have a fitted effect of over 60% in size
Target sequence (P51450 whole entry, looked up, the tested form may be a part): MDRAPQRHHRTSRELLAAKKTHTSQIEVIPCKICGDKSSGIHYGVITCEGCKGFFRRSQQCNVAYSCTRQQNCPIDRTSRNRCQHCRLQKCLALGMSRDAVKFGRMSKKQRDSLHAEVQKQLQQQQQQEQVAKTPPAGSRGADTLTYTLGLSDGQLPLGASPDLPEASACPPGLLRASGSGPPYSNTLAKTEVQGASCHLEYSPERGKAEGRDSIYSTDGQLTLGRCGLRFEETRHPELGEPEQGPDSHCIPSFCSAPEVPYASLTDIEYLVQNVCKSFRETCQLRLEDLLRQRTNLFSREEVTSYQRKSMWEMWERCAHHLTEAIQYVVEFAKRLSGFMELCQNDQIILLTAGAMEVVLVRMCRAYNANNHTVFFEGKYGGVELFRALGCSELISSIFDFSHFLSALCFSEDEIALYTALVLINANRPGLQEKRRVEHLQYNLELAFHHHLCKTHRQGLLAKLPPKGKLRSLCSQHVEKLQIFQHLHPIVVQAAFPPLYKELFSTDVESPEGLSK
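Luciferase reporter read in Schneider cells carrying Gal4-RORγ (mouse) and UAS-Photinus luciferase; cells given compound 1 h before 700 uM copper sulfate induction, then incubated 20 h at ambient temperature.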
TDP1 cell noCPT: qHTS for Inhibitors of human tyrosyl-DNA phosphodiesterase 1 (TDP1): qHTS in cells in absence of CPT; actives 15% (n = 420,000); Potency, µM (top dose mostly 46.2 µM), for the others: at the top dose activity change, negative = growth inhibition, most hits filed as inhibitors; DT40 Tdp1-/- hTDP1 cells, no CPT, ATP luminescence, 48 h; further: potency means the concentration at half of the fitted maximal effect; nearly all actives have a fitted effect of over 55% in size
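Readout: luminescence from CellTiter-Glo after 30 min in the dark at RT. Cells: DT40 Tdp1-/- with stable hTDP1, 400/well. Exposure: compounds alone, ≥48 hr, 37 °C.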
TDP1 cell CPT: DT40-hTDP1 cell growth loss with CPT | Potency, µM (doses to about 46.2 µM), inactives show at the top dose activity change, negative = growth inhibition, usual class: inhibitors | chicken DT40 Tdp1-/-;hTDP1 cells + 20 nM CPT, ATP luminescence, 48 h | actives 12% (n = 420,000); further: potency means the concentration at half of the fitted maximal effect; nearly all actives have a fitted effect of over 55% in size
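Cell growth measured by CellTiter-Glo luminescence after a minimum 48 h, 37 C compound exposure with 20 nM CPT in Tdp1-knockout DT40 cells stably expressing hTDP1, seeded 400/well; qHTS titration format.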
* = called active by the depositor; ? = inconclusive; nt = not tested or not shown; [ ] = dose if it differs, or a comment. Rows were chosen to be rich in hits. Some 18% of all compounds tested hit in one or more screens of this group. Unless noted, the call rests on the fitted dose curve; in most records, active means well fitted curve in the direction sought with a large enough effect; inconclusive means small, poorly fitted or top-dose-only effect, or another doubt; inactive means no such curve, though single readings can be large; an effect the other way counts as inactive or inconclusive. Unless noted, on the % scale 0 is the no-effect control and ±100 the full control effect.

SMILES	LDHA block	Gal4-VP16 FLuc	IL-1B inflam inh	RORgamma inh	TDP1 cell noCPT	TDP1 cell CPT
Cc1oc(-c2nc(C#N)c(NCc3ccccc3Cl)o2)cc1S(=O)(=O)N(C)C	4	nt	nt	nt	nt	nt
CC(=O)OC(C)(C)/C=C/C(=O)[C@](C)(O)C1[C@H](O)C[C@@]2(C)C3CC=C4C(C=C(O[C@@H]5O[C@H](CO)[C@@H](O)[C@H](O)[C@H]5O)C(=O)C4(C)C)[C@]3(C)C(=O)C[C@]12C (stereo partly drawn)	-1	nt	-16	nt	1.8µM*	1.6µM*
O=C(CCCN1C(=O)/C(=C\c2cccs2)SC1=S)Nc1ccc(O)cc1C(=O)O	3	5.6µM*	-3	5.6µM*	-10%	-18%
Cc1cc(C)cc(NC(=O)CC2C(=O)Nc3nc(-c4ccccc4)nn32)c1 (stereo not drawn)	2	nt	nt	nt	nt	nt
C(=N\Nc1ccccc1)/c1ccc(OCc2ccccc2)cc1	-5	nt	nt	nt	nt	nt
O=C(Nc1ccc2c3c(cccc13)CC2)c1ccc(F)cc1	-6	nt	nt	nt	nt	nt
NC(=O)c1nsc(C(=O)N(c2cccc(F)c2)C(C(=O)NCC2CCCO2)c2c[nH]c3ccccc23)c1N (stereo not drawn)	-10	0%	-68*	8%	-11%	4%
Cc1ccc2[nH]c(=O)c3cc(C(=O)N(C)c4ccc(Br)cc4)sc3c2c1	0	nt	nt	nt	3.3µM*	3.7µM*
Cc1ccc(-c2nc3ccccc3o2)cc1NC(=O)c1ccc([N+](=O)[O-])o1	-1	nt	nt	nt	nt	nt
COc1cc(C)c(Cc2cnc(N)nc2N)cc1OC	-3	-9%	nt	2%	13µM*	?
CCC(C(=O)Nc1nccs1)(C(F)(F)F)C(F)(F)F	-11	7.9µM*	-15	7.1µM*	?	-12%
S=c1[nH]nc(-c2ccc(Cl)cc2Cl)n1-c1ccccc1	-8	?	-10	11%[1.91 µM]	-18%	1%
O=C(O)c1ccc(N/N=C/c2ccnc3ccccc23)cc1	-37*	?	?	?	-29%	-29%
Cc1ccc2nc(C(F)(F)F)c(C#N)c(N)c2c1	-3	-12%	-101*	12%	16µM*	21µM*
Cc1ccc(-c2cnc(C(O)c3ccc(Cl)c(Cl)c3)[nH]2)cc1 (stereo not drawn)	-20	nt	-4	nt	15µM*	?
CCOc1cccc(/C=N/N=C/c2cccc(OCC)c2O)c1O	-4	-10%	3	-15%	-1%	-11%
COc1ccc(CN(C(=O)c2ccc(S(=O)(=O)N(C)C)cc2)C(C)Cc2cccs2)cc1 (stereo not drawn)	2	nt	nt	nt	nt	nt
C(=C\c1ccccc1)/CN1CCN(C(c2nnnn2C2CCCC2)C2CC2)CC1 (stereo not drawn)	-5	nt	11	nt	13µM*	18µM*
CC(C)COc1cccc(N)c1	4	nt	nt	nt	nt	nt
CC(C)=CCC/C(C)=C/C=N/NC(=S)Nc1ccc(C)cc1	-2	nt	nt	nt	nt	nt
CCC(C)NS(=O)(=O)c1ccc(N2CCCCS2(=O)=O)cc1 (stereo not drawn)	1	nt	nt	nt	?	?
ClC(C[n+]1ccccc1)C[n+]1ccccc1	4	nt	nt	nt	nt	nt
COc1ccc(CN2CCOc3ccc(CN4CCC(Oc5cccnc5)CC4)cc3C2)cc1	nt	nt	nt	nt	-29%	21µM*
COc1ccc(CCn2c(=N)c(C(=O)NC3CCCC3)cc3c(=O)n4ccccc4nc32)cc1OC	-23	6%	-3	-6%	0.65µM*	0.73µM*
COc1ccc2cc(C(=O)C3CCCN(C(=O)c4cnccn4)C3)ccc2c1 (stereo not drawn)	-2	-8%	-11	21%	?	?
SMILES	LDHA block	Gal4-VP16 FLuc	IL-1B inflam inh	RORgamma inh	TDP1 cell noCPT	TDP1 cell CPT
COc1ccccc1Cn1c(C)c(C(=O)NCc2cccc(C)c2)sc1=O	0	nt	?	nt	-14%	?
Cc1nn(Cc2ccccc2)c(C)c1NC(=O)COCc1cc(-c2ccco2)on1	1	nt	nt	nt	nt	nt
CC(C)=CC(=O)Nc1cccc2c1CCCC2	0	nt	nt	nt	nt	nt
COc1cc(NC(=O)CSc2nncn3c2cc2oc(C)cc23)cc(OC)c1	2	nt	nt	nt	nt	nt
NC(=S)N/N=C\c1ccc(-c2cccc(Cl)c2Cl)o1	0	1.1µM*	0	0.89µM*	4.6µM*	5.2µM*
O=C(CSc1nc(-c2ccccc2)cs1)C12CC3CC(CC(C3)C1)C2	-4	nt	nt	nt	nt	nt
Cc1noc(C)c1NC(=O)Nc1ccc2c(c1)C(=O)N([C@@H](C)CO)C[C@@H](C)[C@H](CN(C)C(=O)Nc1cccc3ccccc13)OCCCC[C@H](C)O2	4	nt	-13	nt	?	?
O=C(NNC(=O)C1CCCC1)c1ccc(Cl)cc1	-2	nt	nt	nt	nt	nt
COc1ccc(-n2c(O)c(/C=N/NS(=O)(=O)c3cccc([N+](=O)[O-])c3)c3ccccc3c2=O)cc1OC	4	-14%	34	-8%	18µM*	23µM*
O=C(N/N=C/c1cnc(N2CCCCC2)s1)c1ccc(C(F)(F)F)cc1	-3	3.5µM*	12	2µM*	?	?
Cc1ccc(-c2cc(=O)c3cc(C)ccc3[nH]2)cc1	-4	16µM*	57	10µM*	3.7µM*	5.2µM*
Cc1cccc(NC(=O)Cn2c(=O)ccc3cc(S(=O)(=O)N4CCCC4)ccc32)c1C	-9	nt	nt	nt	16µM*	?
c1ccc(SSc2ccccn2)nc1	-8	nt	-91*	nt	4.6µM*	2.9µM*
CC(C)Oc1cccc(C(=O)C2CCCN(C(=O)c3ccnn3C)C2)c1 (stereo not drawn)	-5	-24%	7	27%	21µM*	?
CCc1cc2c(=O)n(Cc3ccco3)c(SCC(=O)N(C)C3CCS(=O)(=O)C3)nc2s1 (stereo not drawn)	-4	?	30	10µM*	?	-24%
COc1ccc(C(=O)N(C)CCCC2CCCC2)cc1OC1CCN(C(C)=O)CC1	0	-14%	2	-1%	16µM*	?
c1ccc(OCc2nn3c(Cn4cnc5ccccc54)nnc3s2)cc1	-5	1%	17	18%	?	16µM*
CN1CCN(C(=O)C2CCN(S(=O)(=O)c3ccc4c(c3)oc(=O)n4C)CC2)CC1	-6	1%	5	-6%	-1%	-7%
CC(C)c1ccc2nc(N)sc2c1	-7	?	2	14%	26µM*	20%
COc1ccc(C2CC(=O)c3cc(-c4nc(-c5cccc(Cl)c5)cs4)c(=O)[nH]c3C2)cc1 (stereo not drawn)	-10	nt	nt	nt	0%	3%
Cn1c(=O)c2c(nc(SCCCC#N)n2Cc2ccc(Cl)c(Cl)c2)n(C)c1=O	3	nt	nt	nt	nt	nt
CN1CCN(Cc2ccc(Sc3ccc(Cl)cc3)c([N+](=O)[O-])c2)CC1	-4	-25%	-92*	-27%	15µM*	?
